PMC7819943, “Rice protein-binding microarrays: a tool to detect cis-acting elements near promoter regions in rice”
In all, about 35,000 sequences were measured (“fluorescence intensity (a.u.)”: median about 10,000, highest 2% from about 52,000 on). This excerpt belongs to a sample that is enriched for the highest values.

molecular target: T1, OsWOX13 (Oryza sativa, UniProt Q5QMM3 1-267); test: protein-binding microarray (RPBM); PBS, 2% BSA, 51.3 ng/ul salmon testes DNA, 50 uM zinc acetate, 200 nM TF, 25 C, 1 h; high values mean tight binding; settings: protein: recombinant; tags: N-terminal polyhistidine and DsRed monomer fusion (pET32a); label: CyDye5-dUTP incorporated in the synthesized complementary strand; 3' TTTTT single-stranded linker to array surface; dsDNA, one strand shown
T1 sequence: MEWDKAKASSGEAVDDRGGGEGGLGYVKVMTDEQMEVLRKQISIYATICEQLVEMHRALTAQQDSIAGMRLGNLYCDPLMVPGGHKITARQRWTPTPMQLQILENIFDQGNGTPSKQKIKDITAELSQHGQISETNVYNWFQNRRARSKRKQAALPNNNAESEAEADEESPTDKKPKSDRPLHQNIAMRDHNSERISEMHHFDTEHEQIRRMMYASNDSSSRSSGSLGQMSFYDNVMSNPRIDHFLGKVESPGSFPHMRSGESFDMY
How it was run: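 The binding signal is fluorescence intensity per feature, in arbitrary units, read on an Axon 4000B scanner. Polyhistidine- and DsRed-tagged transcription factors (N-terminal fusions) from E. coli BL21-CodonPlus were purified on Ni–NTA and applied at 200 nM for 1 h at 25 °C to a double-stranded, BSA-blocked custom Agilent array in buffer with 50 µM zinc acetate.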

| Sequence | binding signal |
| --- | --- |
| AGCGCAACTAATTAAACTAGGCTTATCAGGCGACAGCGGCCGGAGTCACCTAGTGCAG | 4920 fluorescence intensity (a.u.) |
| CACTTAACTTAATTAGTTAATTATTGCTCTATTTTCTCTGCGGAGTCACCTAGTGCAG | 60500 fluorescence intensity (a.u.) |
| TTATATTTAGATTGAAGCCAAAATAACCTAAGTTCACTATCGGAGTCACCTAGTGCAG | 8620 fluorescence intensity (a.u.) |
| ATTTATGTAATTATCATTTATTTTATTGTAAATTTATTTACGGAGTCACCTAGTGCAG | 16300 fluorescence intensity (a.u.) |
| TTGATTGCGAATGATTGGAGCTGGTTGCTGTTGCTAGATCCGGAGTCACCTAGTGCAG | 57800 fluorescence intensity (a.u.) |
| TATGTTCTTGATTTGTCCTGTTACATTGCTGACATATGTGCGGAGTCACCTAGTGCAG | 8650 fluorescence intensity (a.u.) |
| ATTTCAGATTGGGTTATTTGAGAGCTAAATTTCTAATGTACGGAGTCACCTAGTGCAG | 4680 fluorescence intensity (a.u.) |
| TCTGACCATTATTAATTTCTAGCAACTAGCAATTTTGTGCCGGAGTCACCTAGTGCAG | 6120 fluorescence intensity (a.u.) |
| GTGATAATTGCAAAATTAGGAATTATGCAAGGGGTGTAGACGGAGTCACCTAGTGCAG | 49400 fluorescence intensity (a.u.) |
| TTAGTGCTTAAATGATTAATCTATGGTCTAAATTATCTTTCGGAGTCACCTAGTGCAG | 7610 fluorescence intensity (a.u.) |
| ACAAATTGAGTGTTATAGTGAGATGGCATCGGAGATGAGCCGGAGTCACCTAGTGCAG | 32400 fluorescence intensity (a.u.) |
| CCTTGATGATTGAACCAGTCAGCCCCAACATCTCTATAAACGGAGTCACCTAGTGCAG | 25800 fluorescence intensity (a.u.) |
| AGATTACATGATTGGAAATCTTTCACATATTTGTTTCAGGCGGAGTCACCTAGTGCAG | 51800 fluorescence intensity (a.u.) |
| TATGATTGATTGGAGGGATCAATTAATTACTCATTCTCCACGGAGTCACCTAGTGCAG | 64700 fluorescence intensity (a.u.) |
| ACGTAATTATAGCTTATTTTGTTATGAGTTATTTTATCACCGGAGTCACCTAGTGCAG | 24500 fluorescence intensity (a.u.) |
| AATTTAATTAATGACAAATATAATTAGCTCTCTATCCAGGCGGAGTCACCTAGTGCAG | 55500 fluorescence intensity (a.u.) |
| CATTTGCTGGATGTGCTCCTTACTTAATATTTATGCATGGCGGAGTCACCTAGTGCAG | 52600 fluorescence intensity (a.u.) |
| TTATTAGATTGACTATAGATAAATTAGATAAATTGGAGTTCGGAGTCACCTAGTGCAG | 53600 fluorescence intensity (a.u.) |
| AAACCTATGACAATCAACCTTTTGACTGTCATACTAGCTCCGGAGTCACCTAGTGCAG | 9360 fluorescence intensity (a.u.) |
| GGGGCAAATTGGTCTTGTCATGAAAGCTAAAAGCCAAAGGCGGAGTCACCTAGTGCAG | 4730 fluorescence intensity (a.u.) |
| TTTGCCGCTGAGTAATTAAATTGTCTACTTACAAATCCTCCGGAGTCACCTAGTGCAG | 3590 fluorescence intensity (a.u.) |
| CCTCTTGATTGATTGCTCGGTCGACTGATTGCTTCTTACACGGAGTCACCTAGTGCAG | 65000 fluorescence intensity (a.u.) |
| CTTATTAACATTTAATTTGGTTTCTTCCTTAATTTGTATCCGGAGTCACCTAGTGCAG | 12600 fluorescence intensity (a.u.) |

| Sequence | binding signal |
| --- | --- |
| GCGTCCATCTAATCTAATCTAACCACCCTGCACGAATCGCCGGAGTCACCTAGTGCAG | 8750 fluorescence intensity (a.u.) |
| TAAATTGAATGGTTTTGTAAGTTGAGGGACGTCATATATCCGGAGTCACCTAGTGCAG | 21500 fluorescence intensity (a.u.) |
| GTGATTGGATCTGTAATTATCAATCTCTCTCTCTCTCTCTCGGAGTCACCTAGTGCAG | 64600 fluorescence intensity (a.u.) |
| ATAGTATATGATGGATGAGATGGATGCATAGATGGATTGGCGGAGTCACCTAGTGCAG | 3330 fluorescence intensity (a.u.) |
| AATTGATGATGAAATAATGAATGATATTTGACAAGGAGCTCGGAGTCACCTAGTGCAG | 17300 fluorescence intensity (a.u.) |
| CTTACCTGCTTTAATTTATGCATAATGTTGCTTCATAAACCGGAGTCACCTAGTGCAG | 6090 fluorescence intensity (a.u.) |
| AAATGTCTTGTAGATTGATATATTACATGGAACAAAATTTCGGAGTCACCTAGTGCAG | 3240 fluorescence intensity (a.u.) |
| AAGTTTGATTGAAATTGGAACGATGTGACGGAAAAGTTGACGGAGTCACCTAGTGCAG | 35100 fluorescence intensity (a.u.) |
| GCCTAATTAATCCATGATTAACCATAAGTGCTGCAGTAACCGGAGTCACCTAGTGCAG | 33500 fluorescence intensity (a.u.) |
| CACGGATTATTTTGAGCAATTACCGCTCTAATCCGGGGCGCGGAGTCACCTAGTGCAG | 3600 fluorescence intensity (a.u.) |
| GCTAATCATAGACTAATTAGACTCAAAAGATTAGTCTCGCCGGAGTCACCTAGTGCAG | 52800 fluorescence intensity (a.u.) |
| CATAACTAATTAGTAACACAAAGAATATTGATTAGATGATCGGAGTCACCTAGTGCAG | 43100 fluorescence intensity (a.u.) |
| AATTACTACTACTAATTAGCTAGTAGCTAGTTTCTGTGCTCGGAGTCACCTAGTGCAG | 8060 fluorescence intensity (a.u.) |
| ATTATTGACAAAAGCATCTCGATATCTTATGGATTAATATCGGAGTCACCTAGTGCAG | 4720 fluorescence intensity (a.u.) |
| ACATCTAATTTGAAATGGATGTAGTATATTCTAATTGCATCGGAGTCACCTAGTGCAG | 17000 fluorescence intensity (a.u.) |
| CGTTTAATTGTGTATATATATAGCCACATTAAAGTACACACGGAGTCACCTAGTGCAG | 11100 fluorescence intensity (a.u.) |
| GTAGGAACACTAATTAATCACTCATTGATATGTGTAATCCCGGAGTCACCTAGTGCAG | 14700 fluorescence intensity (a.u.) |
| ACATCACTAATTAATGTAATTTAAGTGGCTCATTTGCTCACGGAGTCACCTAGTGCAG | 31900 fluorescence intensity (a.u.) |
| ATTTTCTCAATTTATCTCACTCATATAAACTCCAAATTGGCGGAGTCACCTAGTGCAG | 6170 fluorescence intensity (a.u.) |
| ACGTAATTATAATTATTTTATTGTGAGTTGTTTTATTACTCGGAGTCACCTAGTGCAG | 26500 fluorescence intensity (a.u.) |
| CTCAAAATTTAAATTTAAGGTTAAAAGTTAAAATTTTACGCGGAGTCACCTAGTGCAG | 21200 fluorescence intensity (a.u.) |
| AAGATAGATAGATAGATAGATAGATAGATCGATCGATCATCGGAGTCACCTAGTGCAG | 14900 fluorescence intensity (a.u.) |
| TGGAGAGTTTTGATTGGTTGGGAAGAGAATGTTGATAGAGCGGAGTCACCTAGTGCAG | 20200 fluorescence intensity (a.u.) |
